The values that follow come from PubChem BioAssay (NCATS).

Inconclusive results are not listed. A call without a number means that no potency is given here. Activity calls are given as the source filed them. The call rests on the fitted dose curve; in most records, active means well fitted inhibition curve with a large enough effect; inconclusive means small, poorly fitted or top-dose-only effect; inactive means flat fitted curve, though single readings scatter.

Chain of Calcium and integrin-binding protein 1 (Homo sapiens) (Q99828 whole entry, looked up): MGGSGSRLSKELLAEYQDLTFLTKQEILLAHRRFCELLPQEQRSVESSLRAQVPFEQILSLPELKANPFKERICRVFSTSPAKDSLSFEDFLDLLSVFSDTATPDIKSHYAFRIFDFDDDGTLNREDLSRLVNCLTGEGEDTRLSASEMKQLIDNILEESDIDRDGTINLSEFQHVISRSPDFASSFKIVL

This assay has as its target Calcium and integrin-binding protein 1 (Homo sapiens) (UniProt Q99828). The assay can be described thus: Primary qHTS for Identification of Calcium Integrin Binding Protein 1 (CIB1) Competitor (AID 1508620).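 Further: GST tagged CIB1 binding a fluorescein labelled alphaIIb integrin peptide tracer; top concentration of the series differs between compounds.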 As to conditions: CIB1-GST / FITC-alphaIIb peptide fluorescence polarization; series mostly up to 114 µM. The essentials:
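CIB1-GST (1 uM final) and compound incubated 15 min at room temperature before adding FITC-alphaIIb peptide tracer (100 nM final). Competition for binding read by fluorescence polarization (ex 480, em 540) after another 15 min at room temperature.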
For the compound `Cc1ccc(C2N=C(Nc3nc4ccccc4o3)NC3=C2C(=O)CCC3)s1` (stereo not given), the Potency entry was “inactive”.
Under `Cc1ccc(NC(=O)CSc2nnc(-c3cccc([S+](=O)([O-])N4CCCC4)c3)n2-c2ccccc2)cc1` stands “inactive”.
On to `O=C(OCc1c(-c2ccccc2)no[n+]1[O-])c1ccccc1`, for which the Potency entry is “inactive”.
With `CC(C)(N)C(=O)Nc1ccc(Cl)cc1C(=O)c1ccc[nH]1` the entry was “inactive”; with `CN(c1cccc2cccnc12)S(=O)(=O)c1ccccc1`, “inactive”; with `Cc1ccnc(NC(=S)N2CCN(c3cccc(C(F)(F)F)c3)C2)c1`, “inactive”.
Under `COc1ccc(OC)c(C2=Nn3c(nnc3-c3cc(OC)ccc3OC)SC2)c1` stands “inactive”; under `COc1cc(O)c(C(CC(=O)N2CC(C)CC(C)C2)c2ccc(O)cc2)c(OC)c1` (stereo not given), “inactive”.
Regarding `O=S(=O)(Nc1cccc2cccnc12)c1ccc2ccccc2c1`, the Potency result was “inactive”.
For the compound `Cn1nnnc1Sc1ncnc2scc(-c3cccc([N+](=O)[O-])c3)c12`, the Potency result is “inactive”.
With `O=C1NC2=C(C(=O)CCC2)C(c2ccccc2Cl)N1` (stereo not given) the entry was “inactive”; with `O=[S+]([O-])(c1ccc2c(c1)OCCO2)N1CCN([S+](=O)([O-])c2ccc(F)cc2Br)CC1`, “inactive”.
For the compound `COc1ccc(-c2nnc3n2N=C(c2ccccc2OC)CS3)cc1`, the Potency entry was “inactive”.
On to `Cc1cc(NC(=O)Nc2nnc(-c3cccnc3)s2)ccc1Cl`, for which the Potency result was “inactive”.
With `N=c1c2c(ccn1-c1ccccc1)Oc1ccc3ccccc3c1C2c1ccccc1` (stereo not given), the Potency entry was “inactive”.
In the case of `O=C(NCc1ccccc1)Nc1ncnc2c1C(c1ccccc1)c1c(ccc3ccccc13)O2` (stereo not given), the Potency result is “inactive”.
As to `O=Cc1ccc(N2CCN(S(=O)(=O)c3ccc4c(c3)CC(=O)N4)CC2)cc1`, the Potency entry is “inactive”.
On to `Oc1cccc2cc(Nc3ccccc3)cnc12`, for which the Potency entry is “inactive”.
With `CC(=O)c1ccc(N2CCN(S(=O)(=O)c3ccc4c(c3)CC(C)N4C(C)=O)CC2)cc1` (stereo not given) the entry was “inactive”; with `O=C(Nc1ccc2ccccc2c1)Nc1nnc(-c2ccncc2)s1`, “inactive”; with `O=C(Cc1ccc2ccccc2c1)Nc1nnc(-c2ccncc2)s1`, “inactive”.
Consider `N#Cc1ccccc1-c1csc(N2CCC(C(N)=O)CC2)n1`, for which the Potency entry is “inactive”.
As for `COC(=O)Nc1sc2c(c1C(N)=O)CCCC2`, the Potency entry is “inactive”.
Take `O=C1CCCC2=C1C(c1cccc(Oc3ccccc3)c1)N=C(Nc1nc3ccccc3o1)N2` (stereo not given): the Potency entry is “inactive”.
As for `O=C(O)c1ccc(-c2cccc(-c3nn4c(=O)cc(N5CCNCC5)nc4s3)c2)cc1`, the Potency entry is “inactive”.
As to `COc1cccc(-c2nnc3n2N=C(c2c(OC)cccc2OC)CS3)c1OC`, the Potency result was “inactive”.
With `Cc1ccc(OCCn2c(CCNC(=O)c3c(F)cccc3F)nc3ccccc32)cc1`, the Potency result was “inactive”.
In the case of `Cc1cccc(-n2cnc3cc(C(=O)N4CCOCC4)ccc32)c1`, the Potency entry was “inactive”.
Under `Cc1sc(NC(=O)Cc2ccc3c(c2)OCO3)nc1-c1ccc2c(c1)CCN2C` stands “inactive”; under `Cc1cc(C)n2ncc(C(=O)Nc3ccccc3Sc3ccccc3)c2n1`, “inactive”; under `Cc1cc(N[S+](=O)([O-])c2cc3c(cc2Cl)NC(=O)CO3)ccc1Cl`, “inactive”.
As for `O=C(NCCc1nc2ccccc2n1CCOc1cccc([N+](=O)[O-])c1)C1CCCCC1`, the Potency entry is “inactive”.
As for `Cc1ccc(NC(=O)CN2C(=O)N/C(=C\c3cccn3-c3ccc([S+](N)(=O)[O-])cc3)C2=O)cc1`, the Potency entry was “inactive”.
Turning to `COc1cc(OC)cc(C2=Nn3c(nnc3-c3ccccc3O)SC2)c1`, the Potency entry was “inactive”.
Consider `Cc1ccc(OCCn2c(CCNC(=O)c3cc(N)ccc3N)nc3ccccc32)cc1`, for which the Potency entry was “inactive”.
With `O=C1NS(=O)(=O)c2cc(Br)ccc21` the entry was “inactive”; with `CC(C)CN1CC2=C(C1=O)C(c1ccccc1Cl)N=C(Nc1nc3ccccc3o1)N2` (stereo not given), “inactive”; with `Cc1cc(-c2nc(Nc3ccc(F)c(F)c3)c3ccccc3n2)ccn1`, “inactive”.
Regarding `CCc1nn2c(=O)cc(NC3CNC3)nc2s1`, the Potency result was “inactive”.
With `N#Cc1cccnc1SC1=NS(=O)(=O)c2ccccc21` the entry was “inactive”.
